Measurements from PubChem BioAssay AID1347426 (Functional Genomics Laboratory (NCATS/FGL), 2020).
Among all 31,000 sequences or so, about 1,400 (4.5%) were called active. This is one part of a sample in which actives are shown more often than they occur. A number with no mark means an inactive call.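 How the source made its calls: active means median seed-adjusted z-score above 1 or below -1; inactive means the rest.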

Assay: Novel Modifiers of Survival Motor Neuron (SMN) Protein: Gene Identification via Genome-wide siRNA Screen;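 further: luminescence tracks full-length SMN protein made from the SMN2 reporter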
Conditions: HEK293T SMN2-luciferase reporter, siRNA knockdown, 72 h; actives lie on both sides
In short: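 siRNA screen, 10418 genes ×3 siRNAs; 1 pmol/well, lipid reverse transfection into HEK293T SMN2-luc reporter line. 72 h, 37 °C, 5% CO2; ONE-Glo readout. Data: neg-ctrl normalized, log10, MAD; hit = MAD >1.0 or < -1.0.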

For GCACCAGCCUUAACCCUCATT against RAB1B, the median seed-adjusted z-score was 1.55 (active).
In the case of ACAUGAUCUUGGACCUGGATT against CSNK2B, the median seed-adjusted z-score is reported as -1.62 (active).
With CAACCAUCCCAUGUCUGUUTT against NMNAT2 the median seed-adjusted z-score was -1.58 (active).
For CAAGCAUGGUCUUUCUACUTT against TUBB2A, the median seed-adjusted z-score was 1.03 (active).
With GAAAUACCCUCACAUGUUATT against LSM2 the median seed-adjusted z-score was -1.48 (active).
With GAGCUGCAACUGACAUCUUTT against PLTP the median seed-adjusted z-score was 1.09 (active).
For GCUACGGCGUGGACAAGAATT against RELB, the median seed-adjusted z-score was 1.16 (active).
For CAAAGGAUGUCAUUCGUAATT against CKAP5, the median seed-adjusted z-score was -1.87 (active).
In the case of GACCCGUACUUCAUGAAGATT against SF3A2, the median seed-adjusted z-score is reported as -1.7 (active).
With AGUAUGUGCUGAUCCGAGUTT against PHPT1 the median seed-adjusted z-score was 1.27 (active).
With GCUGACCGCUGGGUGAUAATT against TMPRSS6 the median seed-adjusted z-score was 1.29 (active).
In the case of GUACCUUUUCCAAACCAAATT against SETD8, the median seed-adjusted z-score is reported as -1.52 (active).
With CGAGUUCUAUCUUGAGAAUTT against TEX13A the median seed-adjusted z-score was -1.22 (active).
In the case of AGCAGGCUUUGAUCAUUGATT against FKBP6, the median seed-adjusted z-score is reported as -1.12 (active).
With CCAUGUUUCUCAUUAGUGUTT against NTSR1 the median seed-adjusted z-score was -1.1 (active).
In the case of CAUCUUUGCUAGUAAUCUATT against UBA7, the median seed-adjusted z-score is reported as 2.41 (active).
In the case of GGAGAAGGAUGGAACUCUUTT against SPATA21, the median seed-adjusted z-score is reported as -1.03 (active).
For AGGAUAUUGUGAUUCAGCATT against POLR2G, the median seed-adjusted z-score was -4.19 (active).
With GGAUGAGAAGGAUAAUGAUTT against IRF6 the median seed-adjusted z-score was -1.79 (active).
With GCGCGCUACUUUGGGAUAATT against POLR2E the median seed-adjusted z-score was -1.25 (active).
For GACCAGAUGUGGACAAUCATT against TAF6, the median seed-adjusted z-score was -1.36 (active).
In the case of GCUUUGAUGUGAUUCACCUTT against PRKAG3, the median seed-adjusted z-score is reported as -1.03 (active).
In the case of CCAAACCACUACAACCCUUTT against RPP21, the median seed-adjusted z-score is reported as -1.09 (active).

In order of rising median seed-adjusted z-score:
1. UCAUCAAUGCUACUGGUUATT against TM7SF2  -0.674
2. GAUAUAAAGUCAUGAAGAATT against USP30  -0.646
3. GAUGUAUUGUUACUACCAATT against SCNN1G  -0.616
4. GGAUGCAGAACGACGUGAATT against SLC25A10  -0.571
5. AGAAUGACAGGGUCCAGAATT against OGFR  -0.565
6. CCUCAACUCGUGAAGAAGATT against GPRC5A  -0.56
7. GGAUGGGUCUCGCAAAAUATT against ZFYVE1  -0.546
8. CGAUAACGACAGUAAAUCATT against CACNA2D1  -0.541
9. CGGCUGUGGUGAACCAGUATT against INHBB  -0.522
10. GGAUAGUGAUGAUGUCUAUTT against GPR98  -0.509
11. GCCUCAGAGUUCACGGACATT against ROBO4  -0.431
12. CUGCUAGUCUGUCUCCAAATT against SPINK7  -0.409
13. GGACCGUCUACUCAUCCAATT against IL8RB  -0.387
14. CCAUCCUUCAGGCGAAUUATT against ACTR8  -0.366
15. GAUGAUUACCUGCAGAGCATT against MYD88  -0.365
16. AAACGAUGUUGAUGUCCAATT against ATP6V1E1  -0.312
17. GCAAGACCUUUGACUACAATT against SSRP1  -0.31
18. GGUGAGAUGUGGUCUAUAUTT against HES7  -0.286
19. GCAUCUUCACCAAAGUCAUTT against RHEBL1  -0.268
20. CUACCAGCAUGUGAUGUUUTT against CH25H  -0.264
21. GGUCAUAGCCUACUGUCUATT against SLC32A1  -0.251
22. CGGCCGAAGUAGUAAAAGATT against ADA  -0.242
23. AGUUCUCGGAGGUGCUUAATT against CKB  -0.236
24. GGACCUCCCUUCAACAUCATT against DYSF  -0.23
25. CGAUCCUAUUCGAUGAGAATT against GRM5  -0.227
26. GGCUGACCUGUACCACUUUTT against SH3BP1  -0.225
27. GAUUGUCUCUUUAGUGGAATT against TGDS  -0.196
28. CCAUCAAAAUCGCAGACUUTT against DDR1  -0.166
29. UGCUCGUGCUCGUUCCAAATT against ING4  -0.152
30. GGCUUGCGCAAGAUCAAUATT against ATRNL1  -0.142
31. CGUGGACUCCCACUUCCAATT against OGG1  -0.128
32. GGCCUAAGCUAAAUCGAGATT against SKP2  -0.126
33. GCAAUCGGGUGGUAUCAUATT against COPS5  -0.124
34. GCGAAGUGUUCAGACCAAATT against HEATR1  -0.115
35. CCUCAUUGAUCAUCACCGATT against ZNF567  -0.114
36. GGACAAUCUUAUUCCUAUUTT against CFHR4  -0.0972
37. CCGUUGUUGUAAGAAGAAATT against MICA  -0.0635
38. GGAUGGACAUGUCAAAUCUTT against RBL1  -0.0547
39. GUCACAAGAUGGUCAAAAATT against CTNND2  -0.0491
40. CCAGCUCUUCUCUACCACATT against PAQR7  -0.0406
41. GUAUCAGAAUGAGAGUUCUTT against ACP2  -0.00569
42. AAAUCCCGGUGAUCAUCGATT against MAP1LC3A  0
43. GCUCUCAUAUCAUUCCAUUTT against PPIL5  0
44. GCUUUUAUCCUAGACAUCATT against PAQR8  0
45. UGCUGAGGGUGUUCCCAGATT against GABRR2  0
46. GGACUAUGUCUGCCUAUGATT against SCN7A  0
47. CUAAGAAUCUGCUUAGUAATT against CLDN5  0
48. CCUGAACACACCUUACAUATT against RNASE8  0.00771
49. GCGUGAUCCUUGCCUCUAATT against GDPD4  0.0109
50. GCAAUGCACUGACGGAUAUTT against EFEMP1  0.0157
51. GAAGAGAUAUUUACACCUUTT against CD47  0.0241
52. CUAGUUUAAUAAAGAUUCATT against APOE  0.0321
53. CAGGAGUGAUUAAACGGUUTT against GNAI3  0.0656
54. CCUCACACUUGAUUCAGUUTT against RPP38  0.07
55. CAAUAGGAUUGGUCACCAATT against PNPT1  0.0729
56. CCAACUCAUUGAUAGGGAUTT against PRPH2  0.0931
57. CAAAGAAGCUUUUUCACUATT against CALM2  0.127
58. GGAGUACCGGCUAACAAUATT against MORC4  0.13
59. GGAUCUGUAUCAAGCCGUUTT against APC  0.154
60. GGAGUUAGCACUAACAUAATT against NUP98  0.168
61. GCAUAGGAUUCAUUGAGUUTT against NME1  0.188
62. CAAAGGACCCAAUAGAAUUTT against GUCY2F  0.188
63. GAGACAACCUGCAACGACATT against GDI1  0.198
64. CCACAAGGGUUAUCUGUCATT against MAPK4  0.235
65. CAAAACAGACCGAAAGAAATT against DBX2  0.244
66. GCUUUCUAUCGAUCCUCAATT against ZNF681  0.271
67. CGGAUUGUCUAUUGCAUCATT against CALCRL  0.28
68. CGUCCAAGAUCGAACCCAUTT against HIRA  0.286
69. CUCUCUUAGUGUCCUUAGATT against PCDHGC4  0.301
70. GCACGUCGAGCAAUCCAAATT against MYOD1  0.309
71. GGAUUAAGCCCUUCGAAGATT against SOCS5  0.312
72. GGUCUGUUCUGCAAGCACATT against PARVG  0.321
73. GCAUCAGGUGAACAUCAAATT against TRIM16  0.345
74. GGUAUUCCUGUUCAACAAATT against ZNF235  0.348
75. GGAAGUACGUUCCAUACAATT against GALNT17  0.392
76. CAGUGAAGCUAUCAAGUUATT against PSMA8  0.407
77. GAAUUGGAGAGGCAACAAATT against LMO7  0.417
78. GGAUGUCUAGAUUACAUUUTT against PDE12  0.422
79. CAUAGAUUCUGUACGGCAATT against MPP5  0.429
80. GGAGGAGAUAGGCACUGAATT against TIGD3  0.486
81. CGAGAUCUCAAGUCUAACATT against ARAF  0.535
82. GGACCCAAGUCUUGCUGCATT against CARD18  0.568
83. CAGUGAAUAUGGAACCGGATT against CHD3  0.589
84. GUCACUUCAUGGGCAAGAATT against NMB  0.746
85. GUGGGAAAGUCUAUGGAAATT against KLF9  0.767
86. GGCAUAUGGUUAUCGAGGATT against EML4  0.958
